Bioassay records: PubChem, several laboratories
In the library only some 0.48% were active in any assay of this set; here they are far more common.
NR5A2 inv ag: inverse agonists of human LRH-1 (NR5A2); O00482; HEK293T StAR-luciferase reporter, LRH-1 transfected, 24 h; inhibition, % at 3.6 µM; 0.13% of 360,000 active; AID 602396;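 active = inhibition above the mean inhibition of all tested compounds plus 3 SD, cut at about 73% in these data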;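 also: 0% = DMSO wells and 100% = reporter-only cells lacking LRH-1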
Target sequence (O00482 whole entry, looked up): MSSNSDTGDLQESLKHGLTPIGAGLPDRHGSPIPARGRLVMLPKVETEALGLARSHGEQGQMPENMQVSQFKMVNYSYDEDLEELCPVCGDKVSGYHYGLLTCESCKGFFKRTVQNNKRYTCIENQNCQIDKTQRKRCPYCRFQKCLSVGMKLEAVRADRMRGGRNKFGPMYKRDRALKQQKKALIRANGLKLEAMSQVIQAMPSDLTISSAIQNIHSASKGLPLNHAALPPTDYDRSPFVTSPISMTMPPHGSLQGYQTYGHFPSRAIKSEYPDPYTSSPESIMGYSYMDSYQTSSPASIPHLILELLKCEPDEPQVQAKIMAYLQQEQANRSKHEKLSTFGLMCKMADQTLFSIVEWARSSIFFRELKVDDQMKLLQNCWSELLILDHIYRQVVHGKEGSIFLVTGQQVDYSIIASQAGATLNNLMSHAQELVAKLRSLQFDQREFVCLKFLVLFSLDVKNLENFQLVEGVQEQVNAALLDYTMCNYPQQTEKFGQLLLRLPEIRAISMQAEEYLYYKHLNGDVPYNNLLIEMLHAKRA
NCOA1 inh: human NCOA1 inhibition; Q15788; HEK293 GAL4-SRC1 luciferase reporter, luminescence; inhibition, % at 3.6 µM; 0.12% of 360,000 active;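 active = inhibition above the campaign mean plus 3 SD, with each screening campaign given its own cutoff, cut at about 60% in these data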;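 also: 0% = DMSO treated cells and 100% = gossypol at 36 µM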
NCOA3 inh: inhibits human SRC3 coactivator; Q9Y6Q9; HEK293 GAL4-SRC3 luciferase reporter, luminescence; inhibition, % at 3.6 µM; 0.17% of 360,000 active; AID 588352;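 active = inhibition above a per-campaign cutoff, the mean of all compounds plus 3 SD, cut at about 60% in these data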;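 also: 0% = DMSO-treated cells and 100% = gossypol-treated cells at 36 µM; higher means less SRC3-driven luciferase light from the GAL4 reporter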
SRC2 inh: inhibits human steroid receptor coactivator 2 | AID 651957 | HEK293 GAL4-SRC2 luciferase reporter, luminescence | 0.17% of 370,000 active | Q15596 | inhibition, % at 9 µM;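 active = inhibition above the mean inhibition of all tested compounds plus 3 SD, set per campaign, cut at about 52% in these data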;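 also: 0% = DMSO treated cells and 100% = cells given Gossypol at 36 µM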
LGR2 antag: Drosophila LGR2 receptor signaling inhibition | HEK293 LGR2, CRE-luciferase, bursicon-stimulated, 4 h | inhibition, % at 9.99 µM | 0.35% of 380,000 active | AID 720647;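 active = drop in luminescence signal, shown as inhibition above about 50% in the replicate tests, limit read from the data, passing the limit was not always enough; inconclusive = probably only some replicates passing the limit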;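 also: agonist challenge used bursicon conditioned medium at about half maximal strength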
* = called active by the depositor; ? = inconclusive; . = not tested or not shown.

SMILES	NR5A2 inv ag	NCOA1 inh	NCOA3 inh	SRC2 inh	LGR2 antag
COc1ccc(C(C(=O)NC2CCCC2)n2c(CSCCOc3ccccc3)nc3ccccc32)cc1 (centres undefined)	21	.	.	79*	-31
Cc1ccc2c(c1)sc(=NC(=O)c1cccs1)n2C	-46	-29	-35	38	96*
O=C(/C=C/c1ccc(Cl)c([N+](=O)[O-])c1)Nc1cccc(NC(=O)c2ccco2)c1	-21	9	9	-12	57*
CN(C)c1ccc(NC2=C(Cl)C(=O)c3ccccc3C2=O)cc1	-131	-77	-54	-29	49
CC(C)C(=O)N[C@H]1CCC2C3CC=C4C[C@@H](O)CC[C@]4(C)C3CC[C@@]21C (some centres undefined)	1	-12	-3	-4	16
CCCN(CCC)C1=CC(=[N+]2CCCC2)CC(C)(C)C1	72	61*	55	39	0
O=C(NCCc1ccccc1)c1ccc2c(c1)OCCCO2	78*	74*	74*	88*	102*
O=C(CCCN1C(=O)/C(=C/c2ccccc2Cl)SC1=S)NNC(=O)c1ccc(Cl)cc1Cl	3	27	34	81*	16
Cc1cc(N=Cc2c(O)n(-c3ccc(C)c(C)c3)c(=O)c3ccccc23)no1	.	.	.	-10	7
CCCCC(=O)NC(c1cccc([N+](=O)[O-])c1)c1ccc2cccnc2c1O (centres undefined)	11	25	22	44	25
CCN(CC)c1ccc(/C=N/NC(=O)c2cccc(S(=O)(=O)Nc3ccccc3OC)c2)cc1	24	9	-6	-5	8
COc1ccc(/C(N)=N/OC(=O)c2ccco2)cc1	-154	-84	-54	-19	69*
Cc1cccc(-c2nnc(-c3ccc4ccccc4c3)o2)c1	-88	-137	-97	-100	52*
O=C(NCc1cccs1)c1nc2c(nnn2Cc2ccccc2Cl)c(=O)[nH]1	101*	43	90*	56*	.
CCC(C(=O)NCc1ccccc1)n1c(CSCCOc2ccccc2)nc2ccccc21 (centres undefined)	45	.	.	75*	-13
C=C1C(=O)c2sccc2C(c2ccc(OC)c(OC)c2)C1COC(C)=O (centres undefined)	71	59	47	84*	106*
Cn1c(/C(C#N)=C/c2ccc(-c3ccc(S(N)(=O)=O)cc3)o2)nc2ccccc21	-15	38	68*	-16	44
C[C@H]1CN([C@@H](C)CO)S(=O)(=O)c2ccc(-c3cccnc3)cc2O[C@@H]1CN(C)C(=O)C1CCC1	.	.	.	.	4
COc1cccc(-c2ccc([C@@H]3[C@@H](CO)N4C(=O)CN(C(=O)C5CC5)C[C@H]34)cc2)c1	.	.	.	.	3
CCCNC(=O)Nc1ccc2c(c1)C(=O)N(C)[C@@H]1CC[C@@H](CC(=O)NC)O[C@@H]1CO2	.	.	.	.	6
O=[N+]([O-])c1ccc(Sc2nnnn2-c2ccccc2)nc1	.	.	.	49	68*
C[C@@H]1CCCCO[C@H](CN(C)S(C)(=O)=O)[C@H](C)CN([C@@H](C)CO)C(=O)c2cc(NC(=O)c3ccncc3)ccc2O1	.	.	.	.	-9
COc1cccc(/C=N/Nc2ncccc2[N+](=O)[O-])c1OC	-80	-29	19	20	97*
Cc1oc(-c2ccc3c(c2)OCCO3)cc1C(=O)O	14	18	29	74*	?
CCOCCCNC(=O)/C(C#N)=C/c1ccc(Cl)c([N+](=O)[O-])c1	9	1	13	15	90*
SMILES	NR5A2 inv ag	NCOA1 inh	NCOA3 inh	SRC2 inh	LGR2 antag
NC1=C(Cl)C(=O)c2ccc(S(N)(=O)=O)cc2C1=O	95*	90*	90*	80*	105*
Cc1ccc(-n2[nH]c(=O)c(-c3ccccn3)c2C)cc1	-26	-24	13	29	94*
COc1cccc(/C=C2\Oc3ccc(O)cc3C2=O)c1O	-138	-86	-212	-57	66*
CN=c1scc(-c2ccco2)n1/N=C/c1ccc(O)c(O)c1	-95	-96	-80	-19	-3
COc1ccc(NC(=O)N(C)C[C@@H]2OCCCC[C@@H](C)Oc3ccc(NC(=O)CCCN(C)C)cc3C(=O)N([C@@H](C)CO)C[C@H]2C)cc1	.	.	.	.	-3
CCCC(=O)Nc1ccc2c(c1)OC[C@@H](C)N(CCC)C[C@H](C)[C@H](OC)CN(C)C2=O	.	.	.	.	12
Cc1cc(-c2ccccc2)n2ncc(-c3ccccc3)c2n1	-45	-35	8	3	60*
Oc1ccc(-c2cnc3ccccc3n2)cc1	-84	-84	-88	-104	-45
COc1ccc(S(=O)(=O)N(C)C[C@@H]2OCCCC[C@H](C)Oc3ccc(NC(=O)Nc4c(C)noc4C)cc3C(=O)N([C@@H](C)CO)C[C@H]2C)cc1	.	.	.	.	-2
CCC(=O)Nc1ccc2c(c1)C(=O)N(C)[C@H]1CC[C@H](CC(=O)Nc3c(F)cccc3F)O[C@@H]1CO2	.	.	.	.	-7
COc1ccc(C(=O)/C=C/Nc2cc(C)ccn2)cc1	-152	-108	-37	-34	74*
Cc1ccc(-c2cnc3c(c2)C(=O)N([C@@H](C)CO)C[C@H](C)[C@H](CN(C)C(=O)c2ccc(F)cc2)O3)cc1	.	.	.	.	-4
COc1ccc2c3c([nH]c2c1)[C@H](CO)N(CC1CC1)CC31CCN(Cc2ccccc2F)CC1	.	.	.	.	17
O=C(C1CC1)N1CC[C@H]2[C@H](CO)Nc3ccc(-c4cccc(F)c4)cc3[C@H]21	.	.	.	.	4
COc1ccc(-c2cn[nH]c2-c2ccc(OC)cc2O)cc1	11	34	40	52*	17
O=C(CN1CCOCC1)N1CCCCN2[C@@H](CO)[C@@H](c3ccc(C#Cc4ccccc4)cc3)[C@@H]2C1	.	.	.	.	-19
COc1cccc(S(=O)(=O)N2C[C@H](O)COC[C@H]3O[C@H](CC(=O)N4CCOCC4)CC[C@@H]32)c1	.	.	.	.	-14
Cc1nnc(SCC(=O)N2CCC(c3noc4ccc(F)cc34)CC2)s1	21	62*	63*	46	21
O=C(O)c1ccc(N/N=C/c2cc3cc4c(cc3nc2Cl)OCCO4)cc1	-122	-161	-95	-55	60*
C[C@H](O)C#Cc1cnc2c(c1)C(=O)N([C@H](C)CO)C[C@H](C)[C@H](CN(C)C(=O)CC1CC1)O2	.	.	.	.	7
CCCCCCCn1c2c(c(=N)c3c1CCC3)CCCC2	84*	44	79*	33	.
CC(C)(C)[C@H](N)C(=O)N[C@H]1CCC2C3CC=C4C[C@@H](O)CC[C@]4(C)C3CC[C@@]21C (some centres undefined)	21	-4	1	-1	65*
O=C(O)c1cc(N/N=C/c2ccc3c(c2)OCCO3)ccc1Cl	-219	-140	-111	-52	71*
O=C(C[C@H]1C=C[C@H](NC(=O)Cc2ccccn2)[C@H](CO)O1)NCCc1ccccc1	.	.	.	.	21
Cc1cccc(-n2c(CNC(=O)c3ccccc3)nnc2SCC(=O)Nc2nccs2)c1	85*	59	-16	11	-10
COc1ccccc1S(=O)(=O)N[C@H]1CC[C@@H](CCNC(=O)C2CCOCC2)O[C@H]1CO	.	.	.	.	9
Oc1ccc(Nc2nc(N3CCCC3)c3ccccc3n2)cc1	8	47	52	-100	76*
CCC(COC)Oc1cc(NCc2ccccc2)c2ncn(C(C)C)c2c1 (centres undefined)	2	8	4	-16	104*
COc1ccc(OC)c(NC(=O)COC(=O)c2c3c(nc4ccccc24)CCCC3)c1	7	-10	32	29	71*
